Bioassay records from PubChem BioAssay.
Vaccinia Venus: vaccinia inhibition (Venus reporter); Vaccinia virus Venus reporter expression, fluorescence; Potency, µM (doses to about 36.5 µM), most hits filed as inhibitors; 330,000 tested, 0.46% active; AID 720580; calls by dose curve; tested in A549 cells; note: nearly all actives have a fitted effect of over 30% in size
Pf growth 48h: P. falciparum growth inhibition at 48 hours (one generation); P. falciparum luciferase growth in erythrocytes, 48 h; Potency, µM (series often up to 28.7 µM), usual class: inhibitors; 310,000 tested, 5.9% active; AID 504832
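In quantitative HTS format, infected erythrocytes bearing luciferase-reporter parasites were treated for a single generation at 37 C. Luminescence after adding detection reagent served as the growth measure.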
AMA1-RON2 inh: inhibitors of Plasmodium falciparum AMA1-RON2 interaction. AlphaScreen AMA1-biotinylated RON2 peptide binding. Potency, µM (titrated, usually from 58.2 µM), hits mostly inhibitors. 360,000 tested, 0.2% active. AID 720542; note: nearly all actives have a fitted effect of over 45% in size
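AMA1 (3D7) with his tag at 25 nM final met compounds first, then biotinylated RON2 peptide at 25 nM; detection used donor plus acceptor beads, 10 µg/mL apiece, read by AlphaScreen after 30 min at room temperature.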
Pf growth 96h: P. falciparum growth inhibition at 96 hour, primary screen for plastid delayed-death inhibitors. P. falciparum luciferase reporter growth, 96 h. AID 504834. Potency, µM (doses to about 28.7 µM), usual class: inhibitors. 320,000 tested, 6.9% active
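Cell-based qHTS: luciferase-tagged P. falciparum in erythrocytes (2% hematocrit, 0.05% parasitemia final) incubated with compounds for 96 hours, 37 C, 5% CO2; luciferase detection reagent then added and luminescence measured.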
VACV mCherry inh: inhibitors of vaccinia virus infection (mCherry reporter signal) | Vaccinia virus mCherry reporter infection, fluorescence | 310,000 tested, 0.63% active | Potency, µM (doses to about 36.5 µM), actives largely listed as inhibitors; calls by dose curve; tested in A549 cells; note: nearly all actives have a fitted effect of over 35% in size
Each line names hits and unclear results; the compound was inactive in the other large screens. The list is not random: actives were taken first. Their share in the collection is about 8.7%. Unless noted, calls come from the whole dose curve; as a rule, active = well fitted curve in the direction sought with a large enough effect; inconclusive = small, poorly fitted or top-dose-only effect, or another doubt; inactive = no such curve, though single readings can be large; an effect the other way counts as inactive or inconclusive.

Cc1cc(NC(=O)CCC(=O)N(c2ccccc2)C(C(=O)NC2CCCC2)c2ccccc2C)no1 (stereo not drawn)	Pf growth 48h 13µM, Pf growth 96h inconclusive
Cc1ccc(S(=O)(=O)N2CCC(C(=O)NNC(=O)c3ccccc3)CC2)cc1	none (no result: Vaccinia Venus, VACV mCherry inh)
CCOc1ccc(C(=O)Nc2ccc(NC(=O)c3ccccc3)c(C)c2)cc1[N+](=O)[O-]	Pf growth 96h 0.208µM
Cc1cccc(-c2nn3c(=O)cc(CN4CCN(S(=O)(=O)c5ccc(Cl)cc5)CC4)nc3s2)c1	none (no result: Pf growth 48h, AMA1-RON2 inh, Pf growth 96h)
COc1cc(/C=C(\C#N)c2ccccn2)ccc1OCc1ccccc1	Pf growth 48h 9.28µM, Pf growth 96h inconclusive
Cc1ccc(S(=O)(=O)N2CCC(C(=O)N3CCC[C@H]3C(=O)NCC(C)C)CC2)cc1	Pf growth 48h inconclusive
Cc1ccc(OCC(=O)N2N=C(C(F)(F)F)CC2(O)C(C)(C)C)cc1C (stereo not drawn)	Pf growth 96h inconclusive (no result: Vaccinia Venus, Pf growth 48h, VACV mCherry inh)
COc1cc(NC(=O)C(CC(C)C)NS(=O)(=O)c2ccc3c(c2)CCN3C(C)=O)cc(OC)c1 (stereo not drawn)	none (no result: Pf growth 48h, AMA1-RON2 inh, Pf growth 96h)
COc1ccc(CN(C)Cc2ccccc2)c(OC)c1OC	none
CCn1cc(C(=O)O)c(=O)c2cnc(N3CCN(C(=S)NC(=O)c4ccc(Cl)cc4)CC3)nc21	none
COc1cc(OC)c(NC(=O)c2oc3ccc4c(c3c2C)C(=O)CC(C)(C)O4)cc1Cl	none (no result: Pf growth 48h, AMA1-RON2 inh, Pf growth 96h)
Cc1ccc(NC(=O)C2COc3ccccc3O2)cc1S(=O)(=O)N1CCCCC1 (stereo not drawn)	Pf growth 48h 9.3µM, Pf growth 96h inconclusive (no result: Vaccinia Venus, VACV mCherry inh)
Cc1ccc(S(=O)(=O)N2CCCN(C(=O)c3cc4ccccc4[nH]3)CC2)cc1	Pf growth 48h inconclusive, Pf growth 96h 12µM
O=C(C1CCCCN1S(=O)(=O)c1ccc(F)cc1)N1CCN(c2ccccc2F)CC1 (stereo not drawn)	Pf growth 96h 4.7µM, VACV mCherry inh inconclusive
CCSc1ccc([C@@H]2[C@@H]3C(=O)N(C)C(=O)[C@@H]3[C@]3(C(=O)OC)CCCCN23)cc1	Pf growth 48h 8.28µM, Pf growth 96h inconclusive
COc1cccc(CN(C)C(=O)CN2C(=O)NC(c3ccccc3)(c3ccccc3)C2=O)c1	Pf growth 48h 10µM, Pf growth 96h 10µM (no result: Vaccinia Venus, VACV mCherry inh)
CCOc1cc(CNc2ccc(N3CCN(C(C)=O)CC3)cc2)cc(Br)c1OC	Pf growth 48h inconclusive, AMA1-RON2 inh inconclusive, Pf growth 96h inconclusive
CC(=NNC(=S)SCc1ccccc1)c1ccccn1	Vaccinia Venus inconclusive, VACV mCherry inh 10µM (no result: Pf growth 48h, Pf growth 96h)
O=C(CSc1nc2nccnc2c(=O)n1CCc1c[nH]c2ccccc12)Nc1ccc(F)cc1	none (no result: Pf growth 48h, AMA1-RON2 inh, Pf growth 96h)
COc1ccc(CNC(=O)c2c(C)nc3ccccn23)cc1	Pf growth 96h inconclusive (no result: Vaccinia Venus, VACV mCherry inh)
COc1ccc([N+](=O)[O-])cc1NCC(=O)Nc1cc(S(=O)(=O)N2CCCCC2)ccc1C	Pf growth 48h 11.7µM, Pf growth 96h inconclusive (no result: Vaccinia Venus, VACV mCherry inh)
CCc1cccc(NC(=O)Cn2c(=O)n(CCc3ccc(OC)c(OC)c3)c(=O)c3ccccc32)c1	none (no result: Pf growth 48h, AMA1-RON2 inh, Pf growth 96h)
Cn1cc(C(=O)[C@@H]2CCc3[nH]cnc3C2)c2ccccc21	none (no result: Vaccinia Venus, AMA1-RON2 inh, VACV mCherry inh)
COc1ccc(NS(=O)(=O)c2ccc(-c3cnc(C4CC4)o3)cc2)cc1Cl	none (no result: Pf growth 48h, AMA1-RON2 inh, Pf growth 96h)
Cc1ccc(C(=O)Nc2ccc(C(=O)N3CCCCC3C)cc2)cc1 (stereo not drawn)	Pf growth 48h inconclusive
CCN(CC)C(=O)CSc1nc2ccc(NC(=O)CSc3nnc(COc4ccccc4C)n3C)cc2s1	Vaccinia Venus inconclusive, Pf growth 48h inconclusive, Pf growth 96h 9.3µM
Cc1ccccc1/C=N/N1C(=O)CSC1=S	none (no result: Vaccinia Venus, VACV mCherry inh)
O=C(NCC(c1ccccc1)c1ccccc1)c1nn(-c2ccccc2Cl)nc1CO	none (no result: Pf growth 48h, AMA1-RON2 inh, Pf growth 96h)
O=[N+]([O-])c1cc(-c2nc(-c3ccncc3)no2)ccc1Cl	none
CCCCN1C(=O)c2ccc(C(=O)Nc3c(N)n(CCCC)c(=O)n(C)c3=O)cc2C1=O	AMA1-RON2 inh inconclusive, Pf growth 96h 5.2µM
Cn1c(=O)n(C/C=C/c2ccccc2)c(=O)c2c1nc1n2CCN1c1ccc(Cl)cc1	none (no result: Pf growth 48h, AMA1-RON2 inh, Pf growth 96h)
COC(=O)c1cc(Cl)c(NC(=O)c2ccc(F)cc2)cc1OC	Pf growth 96h 9.3µM
C=Cn1ccnc1P(=S)(c1ccc2c(c1)c1ccccc1n2CC)c1nccn1C=C	Pf growth 48h 2.94µM
Cc1cccc2c(C(O)c3cn(C)c4ccccc34)c[nH]c12 (stereo not drawn)	none (no result: Pf growth 48h, AMA1-RON2 inh, Pf growth 96h)
Cc1ccc(S(=O)(=O)Nc2cccc(-c3ccc(N4CCCCC4)nn3)c2)s1	none (no result: Pf growth 48h, AMA1-RON2 inh, Pf growth 96h)
COc1ccc(-c2cn3nc(SCC(=O)Nc4ccccc4F)ccc3n2)cc1	none (no result: Pf growth 48h, AMA1-RON2 inh, Pf growth 96h)
CCN(CC)CCCNC(=O)c1ccc(OCC(=O)Nc2ccccc2C(F)(F)F)c(OC)c1	Pf growth 48h inconclusive, Pf growth 96h 18.5µM
CCOC(=O)c1c(C=O)c(C)n(Cc2ccc(C)cc2)c1C	Pf growth 96h inconclusive (no result: Vaccinia Venus, Pf growth 48h, VACV mCherry inh)
CN1/C(=C\C(=O)c2cccs2)C(C)(C)c2ccccc21	Pf growth 48h 9.3µM
